From PubChem BioAssay come the findings set out here.

Calls of active or inactive are those of the source.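 The calls were made as follows, unless noted: active = fluorescence slope after compound addition differing from the mean of all screened samples at 99.7% confidence, in either direction; inactive = the rest.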

Test [1] in a line: inhibitors of TNFa-induced NFkB p65 translocation, primary screen, imaging, HUVEC, MLSMR starter and 10KST1 sets (AID 438;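 active = inhibition above 20% together with a positive visual image hit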;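 also: compound added about 3h40 before a 20 min TNFalpha stimulation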;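 as to inhibition: signal is the nuclear over cytoplasmic p65 intensity ratio per well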). The settings on record: HUVEC TNFa-induced p65 nuclear translocation; cell count: measured here: nuclei count (cytotoxicity indicator), at 2.08 µM; inhibition: at 2 µM, stronger effect = higher value, 0% TNFa-plus-vehicle, 100% no-TNFa wells.
Test [2] is described as follows: inhibitors of mutant huntingtin aggregation, primary screen, imaging, exon1htt(103Q)mCFP cells, high-content imaging (AID 483;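 active = visual image review flags a hit and inhibition of aggregation exceeds 20%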;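 also: compound exposure lasted 3 days before fixation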;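 as to nuclei count: percent of the per-plate median nuclei count of sample wells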). The conditions noted are these: exon1htt(103Q)mCFP cell line, aggregate imaging, at 2 µM; inhibition of aggregation: stronger effect = higher value; nuclei count: measured here: cell count, toxicity.
A short description of test [3]: inhibitors of E-selectin induction by TNFa, primary screen, imaging, HUVEC, immunofluorescence, MLSMR starter and 10KST1 sets (AID 487;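 active = visually confirmed hit in the image check and inhibition above 20%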;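 as to inhibition: signal is fraction of cell area covered by stained E-selectin grains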;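 as to nuclei count: 100% = median nuclei count of all wells on the same plate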). The settings on record: HUVEC TNFalpha-induced E-selectin immunofluorescence imaging, at 2 µM; inhibition: stronger effect = higher value; nuclei count: measured here: cell number, toxicity.
For test [4], the target named is Voltage-gated potassium channel subunit beta-2 (Rattus norvegicus) (UniProt P62483). Description: KvBeta enzyme negative modulators, primary screen, biochemical, NADPH fluorescence (AID 622;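 active = fluorescence slope higher than the sample average by over 3 SD, cut at about -0.22 in these data, passing the limit was not always enough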;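 also: slope of raw intensity against log time taken from 70 to 1610 s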). The conditions noted are these: recombinant KvBeta, 4-cyanobenzaldehyde reduction, at 10 µM, stronger effect = higher value.
Voltage-gated potassium channel subunit beta-2 (Rattus norvegicus), sequence (P62483 whole entry, looked up): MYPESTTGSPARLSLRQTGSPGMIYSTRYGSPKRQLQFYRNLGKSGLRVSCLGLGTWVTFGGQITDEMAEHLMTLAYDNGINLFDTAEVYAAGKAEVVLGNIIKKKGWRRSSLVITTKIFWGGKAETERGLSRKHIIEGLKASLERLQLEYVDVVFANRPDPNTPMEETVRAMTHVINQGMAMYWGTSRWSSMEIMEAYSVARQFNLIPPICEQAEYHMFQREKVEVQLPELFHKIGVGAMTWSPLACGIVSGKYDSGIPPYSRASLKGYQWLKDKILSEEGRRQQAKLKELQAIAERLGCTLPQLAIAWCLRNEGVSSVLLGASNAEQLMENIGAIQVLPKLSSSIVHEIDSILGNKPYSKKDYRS
Test [5] shares this target. Description: KvBeta positive modulators, primary screen, biochemical, NADPH fluorescence (AID 623;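 active = NADPH fluorescence slope more negative than the mean of all samples by about 3 SD, 99.7% confidence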;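 also: fluorescence intensity change per second fitted from 20 to 320 s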). The settings on record: Recombinant KvBeta, NADPH fluorescence decrease slope, 10 min; at 10 µM; stronger effect = lower value.
In test [6] the target is Alpha-2C adrenergic receptor (Homo sapiens) (UniProt P18825). The test can be described thus: modulators of alpha2C/GIRK thallium flux, primary screen, cell-based, HEK293 alpha2C/GIRK1/2 (AID 624).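 Also: slope of fluorescence ratio to pre-addition baseline per second over 15 to 24 s.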 The conditions noted are these: thallium flux BTC fluorescence, at 10 µM, actives lie on both sides.
Alpha-2C adrenergic receptor (Homo sapiens), sequence (P18825 whole entry, looked up): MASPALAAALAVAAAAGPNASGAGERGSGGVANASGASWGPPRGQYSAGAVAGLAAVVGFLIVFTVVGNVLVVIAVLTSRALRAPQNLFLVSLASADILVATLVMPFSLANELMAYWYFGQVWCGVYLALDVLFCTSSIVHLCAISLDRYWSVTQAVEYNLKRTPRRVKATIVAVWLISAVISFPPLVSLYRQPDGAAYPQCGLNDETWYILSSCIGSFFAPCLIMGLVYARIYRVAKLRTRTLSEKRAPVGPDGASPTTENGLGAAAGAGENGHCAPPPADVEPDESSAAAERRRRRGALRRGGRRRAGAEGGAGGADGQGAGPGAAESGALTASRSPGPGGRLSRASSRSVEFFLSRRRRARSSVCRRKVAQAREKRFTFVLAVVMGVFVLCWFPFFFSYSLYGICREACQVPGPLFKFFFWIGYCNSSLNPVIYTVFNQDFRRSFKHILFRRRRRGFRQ
Test [7] can be described thus: inhibitors of Sendai virus-induced IRF3 signaling, primary screen, TLR/RLR signaling modifier project, cell-based, Sendai virus stimulus, luciferase, 10K MLSCN set (AID 602276;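 active = inhibition at or above 50% at 10 µM; inactive = inhibition below 50%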;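 also: firefly luciferase from ISG56 promoter only with Renilla not read in this screen; 0% = Sendai virus plus DMSO and 100% = medium plus DMSO without virus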). The settings on record: HEK293 RL24 IRF3 luciferase reporter, at 10 µM, stronger effect = higher value. In general terms: A reporter such as luciferase makes a cellular process visible.
The nature of test [8]: inhibitors of poly I:C-induced TLR3 signaling, primary screen, cell-based, poly I:C stimulus, luciferase, 10K MLSCN set (AID 602277;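 active = inhibition of the reporter signal at or above 50%; inactive = inhibition below 50%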). The conditions noted are these: HEK293-TLR3 RL24 IRF3 luciferase reporter, at 10 µM, stronger effect = higher value.

As usually defined, the inhibition is the change of the read-out against control, counted positive when it falls. Take `O=C1c2ccccc2C(Nc2ccc(F)cc2F)N1CCN1CCOCC1` (stereo not given): in test [1], the cell count is 791. In addition, the inhibition is 1.8% (inactive) in test [1], -46.2% (inactive) in test [3], 13.8% (inactive) in test [7] and 38.8% (inactive) in test [8]. Further, in test [2], the inhibition of aggregation is 19.4% (inactive). The nuclei count was 101% in test [2] and 124% in test [3]. Moreover, the fluorescence slope in test [4] is -0.416 (inactive). For the same molecule, the NADPH fluorescence slope in test [5] is -3.1e-05 (inactive). In addition, in test [6], the slope was 0.00478 (inactive).
Consider `CCN1CCN(Cc2ccc(NC(=O)Nc3ccccc3)cc2)CC1`, for which, in test [1], the cell count worked out at 552. Besides, the inhibition in test [1] was -7.5% (inactive); in test [3], -49.1% (inactive); in test [7] it was 10.6% (inactive); in test [8] it was -14.4% (inactive). Also, in test [2], the inhibition of aggregation was -20.2% (inactive). For the same molecule, the nuclei count worked out at 56.6% in test [2] and 102% in test [3]. Further, the fluorescence slope in test [4] is -0.605 (inactive). Besides, in test [5], the NADPH fluorescence slope is -1.7e-05 (inactive). In addition, the slope in test [6] is 0.00679 (inactive).
In the case of `CC1(C)Cc2c(c(=S)nc(-c3ccccc3)n2CCO)CO1`, the cell count in test [1] was 278. For the same molecule, the inhibition in test [1] was -0.5% (inactive); in test [3], 41.7% (inactive); in test [7] it was 8.44% (inactive); in test [8] it was 23.5% (inactive). In addition, in test [2], the inhibition of aggregation was 19% (inactive). Further, the nuclei count in test [2] worked out at 109%; in test [3] it was 93.9%. Further, the fluorescence slope in test [4] was -0.501 (inactive). In addition, the NADPH fluorescence slope in test [5] is -5.3e-05 (inactive). The slope in test [6] was 0.006 (inactive).
Regarding `O=C(CSc1nnnn1C1CCCC1)Nc1cccc(NC(=O)c2ccco2)c1`, the cell count in test [1] came out at 747. Also, the inhibition in test [1] is -15.8% (inactive); in test [3], -76.4% (inactive); in test [7] it was 5.72% (inactive); in test [8] it was 9.32% (inactive). The inhibition of aggregation in test [2] is 21.9% (inactive). For the same molecule, the nuclei count in test [2] amounted to 56.9%; in test [3] it was 132%. The fluorescence slope in test [4] is -0.329 (inactive). Besides, the NADPH fluorescence slope in test [5] is 2.2e-05 (inactive). The slope in test [6] is 0.00506 (inactive).
In the case of `Cc1cnc(NC(=O)CSc2nc3ccccc3c(=O)[nH]2)s1`, the cell count in test [1] was 281. Besides, the inhibition in test [1] is 8.9% (inactive); in test [3] it was 65% (active); in test [7] it was 2.98% (inactive); in test [8], -0.232% (inactive). Moreover, the inhibition of aggregation in test [2] is -0.5% (inactive). The nuclei count in test [2] came to 99.4%; in test [3] it was 98.4%. In test [4], the fluorescence slope was -0.427 (inactive). The NADPH fluorescence slope in test [5] was 5.1e-05 (inactive). In addition, the slope in test [6] was 0.00477 (inactive).
As for `Oc1ccc(C=Nc2cccc3ncccc23)c(O)c1`, in test [1], the cell count was 682. Further, the inhibition in test [1] was -40.5% (inactive); in test [3], -138% (inactive); in test [7], 11.3% (inactive); in test [8] it was 17.3% (inactive). Also, the inhibition of aggregation in test [2] was -10% (inactive). Besides, the nuclei count stood at 111% in test [2] and 118% in test [3]. For the same molecule, the fluorescence slope in test [4] was -0.483 (inactive). Also, in test [5], the NADPH fluorescence slope is -2.5e-05 (inactive). For the same molecule, in test [6], the slope is 0.00472 (inactive).
As to `CC1CCc2c(sc3c2C2=NS(=O)(=O)CCN2C=N3)C1` (stereo not given), the cell count in test [1] turned out to be 188. In addition, the inhibition in test [1] was 2.9% (inactive); in test [3], -5.5% (inactive); in test [7] it was 11.9% (inactive); in test [8], 33.3% (inactive). Further, in test [2], the inhibition of aggregation was 2.7% (inactive). For the same molecule, the nuclei count in test [2] came out at 87.1%; in test [3] it was 108%. Besides, the fluorescence slope in test [4] is -0.582 (inactive). Besides, the NADPH fluorescence slope in test [5] is -6.8e-05 (inactive). Further, in test [6], the slope is 0.00732 (inactive).
As for `O=C(O)C1CC=CCC1C(=O)Nc1cccc(F)c1` (stereo not given), the cell count in test [1] stood at 446. For the same molecule, the inhibition in test [1] is 5.9% (inactive); in test [3], 0.8% (inactive); in test [7] it was 10.2% (inactive); in test [8] it was 31.8% (inactive). Also, in test [2], the inhibition of aggregation is -9.5% (inactive). Besides, the nuclei count in test [2] worked out at 112%; in test [3], 116%. Also, in test [4], the fluorescence slope is -0.432 (inactive). For the same molecule, the NADPH fluorescence slope in test [5] was -2.5e-05 (inactive). In addition, in test [6], the slope is 0.00329 (inactive).
Consider `O=c1c2nnn(Cc3ccc(Cl)cc3)c2ncn1Cc1ccc(F)cc1`, for which the cell count in test [1] was 608. Besides, the inhibition in test [1] was -7.9% (inactive); in test [3], -19.2% (inactive); in test [7], 13.6% (inactive); in test [8], 20.6% (inactive). Besides, the inhibition of aggregation in test [2] was -10.3% (inactive). The nuclei count in test [2] was found to be 130%; in test [3], 111%. The fluorescence slope in test [4] is -0.539 (inactive). Further, in test [5], the NADPH fluorescence slope was -6.1e-05 (inactive). The slope in test [6] was 0.00552 (inactive).
Regarding `COc1ccc(C(=O)NCc2nc3ccccc3[nH]2)cc1OC`, in test [1], the cell count was 679. Besides, the inhibition in test [1] was -0.5% (inactive); in test [3], -7.5% (inactive); in test [7] it was -1.85% (inactive); in test [8], 25% (inactive). In addition, in test [2], the inhibition of aggregation was 6.6% (inactive). The nuclei count in test [2] amounted to 82.2%; in test [3], 112%. For the same molecule, the fluorescence slope in test [4] was -0.582 (inactive). In addition, in test [5], the NADPH fluorescence slope was 3.9e-06 (inactive). The slope in test [6] is 0.0061 (inactive).
